Experimental data reported in PubChem BioAssay (NCATS).
Several values for one entry are separate records, joined by “and”; a condition that tells them apart may be missing. Identical values can stand only once. Inconclusive results are not listed. Activity calls are given as the source filed them. Unless noted, the call rests on the fitted dose curve; in most records, active means well fitted curve in the direction sought with a large enough effect; inconclusive means small, poorly fitted or top-dose-only effect, or another doubt; inactive means no such curve, though single readings can be large; an effect the other way counts as inactive or inconclusive.

Legend:
[1] = biological target: 3',5'-cyclic-AMP phosphodiesterase 4B (Homo sapiens) (UniProt Q07343); experiment: qHTS Assay for Inhibitors of PDE-IV (AID 607; active means well fitted activation curve with a large enough effect in the main read-out, with a control signal flat, not every such curve was filed as active; further: % of control where 0% means no effect)
Sequence of 3',5'-cyclic-AMP phosphodiesterase 4B (Homo sapiens) (Q07343 whole entry, looked up): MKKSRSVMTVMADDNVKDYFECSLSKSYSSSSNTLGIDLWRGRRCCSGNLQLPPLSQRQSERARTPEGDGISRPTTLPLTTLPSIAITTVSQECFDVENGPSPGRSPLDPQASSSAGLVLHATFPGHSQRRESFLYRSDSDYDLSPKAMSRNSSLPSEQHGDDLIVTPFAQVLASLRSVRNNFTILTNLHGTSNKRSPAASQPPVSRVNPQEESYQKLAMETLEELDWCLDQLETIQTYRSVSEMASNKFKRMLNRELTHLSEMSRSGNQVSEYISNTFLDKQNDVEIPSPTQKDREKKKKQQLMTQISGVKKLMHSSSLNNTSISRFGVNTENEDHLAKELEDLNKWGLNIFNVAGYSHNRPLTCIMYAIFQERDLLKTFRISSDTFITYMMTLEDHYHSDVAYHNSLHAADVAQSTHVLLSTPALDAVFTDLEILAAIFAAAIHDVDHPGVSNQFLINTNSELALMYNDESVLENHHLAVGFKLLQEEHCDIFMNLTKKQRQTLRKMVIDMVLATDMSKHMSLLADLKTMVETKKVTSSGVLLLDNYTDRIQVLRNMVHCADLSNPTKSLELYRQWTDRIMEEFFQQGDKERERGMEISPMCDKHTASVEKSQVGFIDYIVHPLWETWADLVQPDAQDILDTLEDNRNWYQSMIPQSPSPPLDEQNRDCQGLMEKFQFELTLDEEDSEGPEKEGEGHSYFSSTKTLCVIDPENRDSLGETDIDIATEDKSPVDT
Method in brief: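 The readout is membrane depolarisation from a cAMP-sensing CNG channel, detected with a potential dye at ex 535/em 590. Cells were HEK293-derived (endogenous PDE-IV) at 1000 cells/well, titrated up to 22.9 uM final.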

[2] = Cell Viability - Mesenchymal (AID 546);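 further: cells exposed to compound for 40 hours before reading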
Method in brief: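 Human renal mesenchymal cells (glomerulus-derived), 1000 cells/well, 5 hr 37 °C pre-incubation; compound 40 hr, 37 °C; CellTiter-Glo, 20 min RT; luminescence; AC50 via Hill equation.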

[3] = Cellular Toxicity (caspase-3) HepG2 (AID 654);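 further: cells exposed to compound for 16 hours before reading; 0% = DMSO alone and 100% = caspase signal from 100 µM tamoxifen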
Method in brief: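 Caspase 3/7 activation in HepG2 is measured as rising luminescence after a 16 hr treatment at 37 °C. Values are scaled between DMSO basal and 100 uM tamoxifen, and AC50 is fitted with the Hill equation.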

[4] = Cellular Toxicity (caspase-3) Jurkat (AID 655); settings: Jurkat caspase-3 activation, luminescence; caspase-3 activation: at 92.2 µM (top of the series), DMSO = 0%, tamoxifen = 100%;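 further: cells exposed to compound for 16 h at 37 °C before reading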
Method in brief: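 Jurkat cells (5000/well) in complete medium were treated with compounds for 16 hr at 37 °C, then Caspase-Glo 3/7 luminescence was read after 20 min at room temperature. Data normalized to DMSO (basal) and 100 uM tamoxifen (100%); AC50 from Hill fit.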

[5] = Cellular Toxicity (caspase-3) HUV-EC-C (AID 656)
Method in brief: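 HUV-EC-C endothelial cells, 1000/well, were pre-incubated 5 hr at 37°C, then exposed to compounds for 16 hr at 37°C. Caspase-Glo 3/7 luminescence was read after 20 min at room temperature. AC50 came from Hill fits, normalized to DMSO and 100 uM tamoxifen.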

[6] = Cellular Toxicity (caspase-3) SHSY5Y (AID 657)
Method in brief: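 SH-SY5Y human neuroblastoma cells (1500/well) were treated with compounds for 16 h at 37 °C, then Caspase-Glo 3/7 luminescence was read after 1 h at room temperature. Data normalized to DMSO and 10 uM staurosporine; AC50 from Hill fits.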

[7] = Cellular Toxicity (caspase-3) BJ (AID 658);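 further: 0% = DMSO basal and 100% = 10 µM staurosporine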
Method in brief: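 qHTS, BJ fibroblasts, 1000 cells/well; 5 hr preincubation, 16 hr compound, 37 °C; Caspase-Glo 3/7 reagent, 1 hr RT; luminescence. DMSO = 0%, 10 uM staurosporine = 100%. Hill-equation AC50.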

[8] = Cellular Toxicity (caspase-3) MRC-5 (AID 659);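 further: 0% = DMSO basal and 100% = 10 µM staurosporine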
Method in brief: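 MRC-5 fibroblasts, 1500/well; 16 h cpd, 37 °C; Caspase-Glo 3/7, 1 h RT; lumi read. Norm: DMSO = 0%, 10 uM staurosporine = 100%. Hill-fit AC50 from qHTS conc-response.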

[9] = Cellular Toxicity (caspase-3) Mesangial (AID 660);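 further: combined caspase 3 and 7 activity read by Caspase-Glo luminescence; cells exposed to compound for 16 h before the caspase read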
Method in brief: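 Seed cells derived from normal human renal glomeruli, incubate 5 h, add compounds across concentrations and incubate 16 h at 37 °C. Caspase 3/7 activation is then quantified by luciferase light, with AC50 derived by Hill modeling.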

[10] = Cellular Toxicity (caspase-3) SK-N-SH (AID 661);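 further: 0% = DMSO basal and 100% = 10 µM staurosporine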
Method in brief: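 Cells were seeded and incubated 5 hr at 37 °C, dosed with compound over a concentration range for 16 hr, then given Caspase-Glo 3/7 reagent for 1 hr at room temperature before luminescence reading.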

[11] = Cellular Toxicity (caspase-3) H-4-II-E (AID 663); settings: H-4-II-E rat hepatoma, scaled: DMSO 0%, 100 µM tamoxifen 100%; at 92.2 µM (top of the series);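 further: cells exposed to compound for 16 hr before readout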
Method in brief: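 H-4-II-E rat hepatoma, 1500 cells/well, 5 hr settle at 37 °C; compound 16 hr, 37 °C, complete medium; Caspase-Glo 3/7, 20 min RT; luminescence. DMSO = 0%, 100 uM tamoxifen = 100%; Hill-equation AC50.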

[12] = Cellular Toxicity (caspase-3) Hek293 (AID 664);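 further: cells exposed to compound for 16 h at 37 °C before readout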
Method in brief: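 qHTS, HEK293 (human embryonic kidney), 16 h cpd exposure in complete medium. Caspase-3/7 activation = luminescence increase; normalized to DMSO/100 uM tamoxifen; Hill-fit AC50.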

[13] = Cellular Toxicity (caspase-3) N2a (AID 665);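 further: compound exposure lasted 16 h at 37 °C before readout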
Method in brief: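 Caspase-3/7 activation, measured as increased luminescence from aminoluciferin release, is quantified in mouse N2a cells exposed to compounds for 16 h. Values are normalized to DMSO and 10 uM staurosporine, with AC50 derived by Hill modelling.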

[14] = Cellular Toxicity (caspase-3) NIH 3T3 (AID 666);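 further: caspase signal read after 16 h compound exposure; 0% = DMSO basal and 100% = 100 µM tamoxifen stimulation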
Method in brief: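 Cells were plated at 1000 per well and incubated 5 hr at 37°C, then compound was added for 16 hr. Caspase-Glo 3/7 reagent followed for 20 min at room temperature before luminescence was read.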

[15] = Cellular Toxicity (caspase-3) Renal Proximal Tubule (AID 667);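 further: cells exposed to compound for 16 hours at 37 °C before detection; 0% = DMSO basal and 100% = 10 µM staurosporine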
Method in brief: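 Primary rat proximal tubule cells, 1000/well, 5 h plating at 37 °C, then compound 16 h at 37 °C. Caspase-Glo 3/7 reagent, 1 h RT, luminescence. Normalized to DMSO (basal) and 10 uM staurosporine (100%); Hill-fit AC50.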

[16] = biological target: Guanine nucleotide-binding protein G(i) subunit alpha-1 (Homo sapiens) (UniProt P63096); experiment: qHTS Assay for Inhibitors of RGS12 GoLoco Motif Activity (Green Fluorophore) (AID 879);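 further: 0% = labeled peptide with Gαi1 and full inhibition = labeled peptide alone without protein; negative values mean loss of peptide binding seen as reduced polarization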
Sequence of Guanine nucleotide-binding protein G(i) subunit alpha-1 (Homo sapiens) (P63096 whole entry, looked up): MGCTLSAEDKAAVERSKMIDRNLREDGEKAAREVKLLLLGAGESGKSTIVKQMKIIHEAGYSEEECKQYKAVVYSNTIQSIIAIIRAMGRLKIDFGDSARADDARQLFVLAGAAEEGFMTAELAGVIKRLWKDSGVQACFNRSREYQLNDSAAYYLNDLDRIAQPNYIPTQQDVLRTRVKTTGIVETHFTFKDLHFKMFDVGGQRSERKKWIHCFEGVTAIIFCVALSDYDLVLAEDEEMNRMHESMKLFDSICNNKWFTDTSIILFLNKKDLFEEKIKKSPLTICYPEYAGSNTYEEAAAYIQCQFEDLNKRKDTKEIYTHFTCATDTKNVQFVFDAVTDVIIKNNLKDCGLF
Method in brief: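 A drop in FITC polarization marked displacement of the FITC-tagged RGS12 GoLoco peptide (10 nM) from Gαi1 (50 nM). Compounds were incubated 10 min at room temperature in Tris pH 7.5 buffer containing 150 mM NaCl, 0.1 mM GDP and 0.05% NP40; unlabeled peptide titration served as control.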

[17] = biological target: Cytochrome P450 3A4 (Homo sapiens) (UniProt P08684); experiment: qHTS Assay for Inhibitors and Substrates of Cytochrome P450 3A4 (AID 884); further: on the % scale 0 is the no-effect control and ±100 the full control effect; nearly all actives have a fitted effect of over 50% in size
Sequence of Cytochrome P450 3A4 (Homo sapiens) (P08684 whole entry, looked up): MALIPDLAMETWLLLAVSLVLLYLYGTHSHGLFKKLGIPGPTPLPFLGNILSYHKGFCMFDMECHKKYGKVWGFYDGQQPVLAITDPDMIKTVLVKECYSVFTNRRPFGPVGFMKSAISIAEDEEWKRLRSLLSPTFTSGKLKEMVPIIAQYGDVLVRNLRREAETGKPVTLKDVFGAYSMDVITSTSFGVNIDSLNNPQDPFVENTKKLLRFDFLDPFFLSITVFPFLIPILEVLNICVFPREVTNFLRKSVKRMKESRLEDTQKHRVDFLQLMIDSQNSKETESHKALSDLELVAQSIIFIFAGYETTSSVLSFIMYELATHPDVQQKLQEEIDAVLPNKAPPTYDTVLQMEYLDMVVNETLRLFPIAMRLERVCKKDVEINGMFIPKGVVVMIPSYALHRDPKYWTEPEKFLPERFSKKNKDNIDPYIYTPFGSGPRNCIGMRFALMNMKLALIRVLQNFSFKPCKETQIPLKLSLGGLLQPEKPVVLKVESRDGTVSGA
Method in brief: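 Luminescent readout of luciferin produced by CYP3A4 (20 nM) dealkylation of Luciferin-PPXE, 25 uM (its KM). NADPH-driven reaction ran 60 min at RT after 10 min compound preincubation; data scaled to 57 uM ketoconazole as 100% inhibition.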

[18] = biological target: Cytochrome P450 2C9 (Homo sapiens) (UniProt P11712); experiment: qHTS Assay for Inhibitors and Substrates of Cytochrome P450 2C9 (AID 883); further: nearly all actives have a fitted effect of over 60% in size; further: potency means the concentration at half of the fitted maximal effect
Sequence of Cytochrome P450 2C9 (Homo sapiens) (P11712 whole entry, looked up): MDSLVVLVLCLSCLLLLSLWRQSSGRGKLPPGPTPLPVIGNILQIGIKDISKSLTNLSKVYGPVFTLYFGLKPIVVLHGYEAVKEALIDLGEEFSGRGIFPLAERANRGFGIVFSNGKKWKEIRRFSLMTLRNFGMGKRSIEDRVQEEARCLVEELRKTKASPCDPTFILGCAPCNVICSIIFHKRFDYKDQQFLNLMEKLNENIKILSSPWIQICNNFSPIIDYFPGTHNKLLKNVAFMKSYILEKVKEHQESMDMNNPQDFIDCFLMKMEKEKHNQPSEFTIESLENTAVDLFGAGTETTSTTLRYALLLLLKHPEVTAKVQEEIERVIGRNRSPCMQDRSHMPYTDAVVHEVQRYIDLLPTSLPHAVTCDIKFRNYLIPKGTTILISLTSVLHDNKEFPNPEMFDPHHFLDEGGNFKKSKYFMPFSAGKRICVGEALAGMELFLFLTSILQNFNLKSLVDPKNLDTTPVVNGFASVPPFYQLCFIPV
Method in brief: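 Human CYP2C9 (10nM) with Luciferin-H at 100uM (its KM) in 25mM KPO4; compound preincubated 10 min at 37C, then NADPH regeneration for 60 min at 37C. Luciferin read by luminescence after detection reagent; normalized to 57uM sulphaphenazole as full inhibition.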

[19] = biological target: Cytochrome P450 2D6 (Homo sapiens) (UniProt P10635); experiment: qHTS Assay for Inhibitors and Substrates of Cytochrome P450 2D6 (AID 891);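 further: luciferin methyl ether substrate demethylated by CYP2D6 with NADPH regeneration; on the % scale 0 is the no-effect control and ±100 the full control effect; nearly all actives have a fitted effect of over 60% in size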
Sequence of Cytochrome P450 2D6 (Homo sapiens) (P10635 whole entry, looked up): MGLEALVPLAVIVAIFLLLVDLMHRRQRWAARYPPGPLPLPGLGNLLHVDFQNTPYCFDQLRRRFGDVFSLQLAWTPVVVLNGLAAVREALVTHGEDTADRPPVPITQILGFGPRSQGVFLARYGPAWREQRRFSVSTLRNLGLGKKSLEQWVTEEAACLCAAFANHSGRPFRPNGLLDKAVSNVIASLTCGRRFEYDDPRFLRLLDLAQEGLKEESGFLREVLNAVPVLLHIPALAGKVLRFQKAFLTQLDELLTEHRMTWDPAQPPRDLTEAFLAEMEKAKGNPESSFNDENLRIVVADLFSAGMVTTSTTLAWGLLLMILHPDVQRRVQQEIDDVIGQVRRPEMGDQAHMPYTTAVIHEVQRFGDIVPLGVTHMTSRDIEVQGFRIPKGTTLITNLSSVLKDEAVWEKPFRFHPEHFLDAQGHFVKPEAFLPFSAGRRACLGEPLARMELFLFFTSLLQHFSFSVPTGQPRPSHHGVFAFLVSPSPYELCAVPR
Method in brief: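 Luminescent read-out of luciferin formed by 5 nM human CYP2D6 demethylating 30 uM Luciferin-ME EGE (Km level) over 60 min at room temperature after NADPH regeneration addition. Data normalized to full inhibition by 1.43 uM quinidine.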

[20] = biological target: Cytochrome P450 3A4 (Homo sapiens) (UniProt P08684); experiment: qHTS Assay for Activators of Cytochrome P450 3A4 (AID 885); further: nearly all actives have a fitted effect of over 65% in size
Method in brief: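 Activators are scored by enhanced luminescence from CYP3A4 conversion of luciferin-PPXE (25uM, equal to KM) to luciferin, after 60 min at RT with an NADPH-regenerating system.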

C=C(C)[C@H]1Cc2c(ccc3c2O[C@@H]2COc4cc(OC)c(OC)cc4[C@@H]2C3=O)O1
inactive: outcome [1]

CNCC(O)c1ccc(O)cc1 (stereo not drawn)
inactive: outcome [2] | Potency [3] | caspase-3 activation [4] 2.25% | outcome [5] | Potency [6] | outcome [7] | outcome [8] | outcome [9] | outcome [10] | caspase-3 activation [11] -0.124% | outcome [12] | outcome [13] | outcome [14] | outcome [15] | outcome [16] | Potency [17]

N[C@@H]1C[C@H]1c1ccccc1
inactive: outcome [1] | outcome [16]

Cc1cccc(C)c1NC1=NCCCS1
inactive: outcome [1] | outcome [16]

O=P1(NCCCl)OCCCN1CCCl (stereo not drawn)
inactive: outcome [1]

Oc1cccc2cccnc12
inactive: outcome [2] | outcome [1] | Potency [3] | caspase-3 activation [4] 7.85% and 22.6% | outcome [5] | Potency [6] | outcome [7] | outcome [8] | outcome [10] | caspase-3 activation [11] 5.58% and 5.31% | outcome [12] | outcome [13] | outcome [14] | outcome [15] | Potency [17]

CCN(CC)C(=O)N[C@@H]1C=C2c3cccc4[nH]cc(c34)C[C@@H]2N(C)C1
inactive: outcome [1]

N#CC(C#N)=Cc1ccc(O)c(O)c1
inactive: outcome [1] | outcome [16] | Potency [19]
active: Potency [18] 7.94 µM

NCC(O)c1ccc(O)cc1 (stereo not drawn)
inactive: outcome [2] | Potency [3] | caspase-3 activation [4] -0.0147% | outcome [5] | Potency [6] | outcome [7] | outcome [8] | outcome [9] | outcome [10] | caspase-3 activation [11] -0.161% | outcome [12] | outcome [13] | outcome [14] | outcome [15] | Potency [17]

CCOP(=S)(OCC)Oc1cc(C)nc(C(C)C)n1
inactive: outcome [2] | Potency [3] | caspase-3 activation [4] 1.42% | outcome [5] | Potency [6] | outcome [7] | outcome [8] | outcome [9] | outcome [10] | caspase-3 activation [11] -0.387% | outcome [12] | outcome [13] | outcome [14] | outcome [15]

C[C@]12C/C(=C/O)C(=O)C[C@@H]1CC[C@@H]1[C@@H]2CC[C@@]2(C)[C@H]1CC[C@]2(C)O
inactive: outcome [2] | caspase-3 activation [4] 15% | outcome [5] | Potency [6] | outcome [7] | outcome [8] | outcome [9] | outcome [10] | outcome [14]

CCn1cc(C(=O)O)c(=O)c2ccc(C)nc21
inactive: outcome [1] | outcome [16]

Nc1ccncc1
inactive: outcome [1] | outcome [16]

CCCC(C)(COC(N)=O)COC(=O)NC(C)C (stereo not drawn)
inactive: outcome [2] | Potency [3] | caspase-3 activation [4] 1.39% | outcome [5] | Potency [6] | outcome [7] | outcome [8] | outcome [9] | outcome [10] | caspase-3 activation [11] 0.766% | outcome [12] | outcome [13] | outcome [14] | outcome [15] | outcome [16] | outcome [20]

CCCN1CCC[C@@H]2Cc3nc(N)ncc3C[C@H]21
inactive: outcome [1] | outcome [16]

O=c1[nH]c2ccccc2n1C1CCN(CCCC(c2ccc(F)cc2)c2ccc(F)cc2)CC1
inactive: outcome [1] | outcome [16] | Potency [18] | Potency [17]

O=c1[nH]c2ccccc2n1CCCN1CCC(n2c(=O)[nH]c3cc(Cl)ccc32)CC1
inactive: outcome [1] | outcome [16]

C#CCN(C)[C@H](C)Cc1ccccc1
inactive: outcome [1]

Cc1ccc(S(=O)(=O)N[C@@H](CCCCN)C(=O)CCl)cc1
inactive: outcome [1] | outcome [16]

NP(N)(=O)NC(=O)c1ccc(F)cc1
inactive: outcome [1]

Fc1ccc(C(OCCN2CCN(CCCc3ccccc3)CC2)c2ccc(F)cc2)cc1
inactive: outcome [1] | outcome [16]

Oc1ccc(Cl)cc1Cc1ccccc1
inactive: outcome [2] | Potency [3] | caspase-3 activation [4] 18.5% | outcome [5] | Potency [6] | outcome [7] | outcome [8] | outcome [9] | outcome [10] | caspase-3 activation [11] 2.16% | outcome [12] | outcome [13] | outcome [14] | outcome [15]
